Among all 300,000 compounds or so, about 5,200 (1.7%) were called active. Many of the other results were omitted from the sample, so actives are more common in it than they were. A number with no mark means an inactive call.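 How the source made its calls: active means mean replicate activation of at least 50% with a set share of replicates each reaching 50%; inconclusive means only one of those two conditions met; inactive means mean below 50% and too few replicates reaching it.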

The assay in a line: HSF-1 activators, primary screen, NIH3T3-HGL cells, MG132 stress, luminescence, single point (AID 504408).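 Further: 0% = median of the neutral control wells and 100% = twice that signal.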 The settings on record: NIH3T3-HGL HSF-1 luciferase reporter, MG132, 8 h; at 9 µM; stronger effect = higher value; 100% = twice DMSO control signal. (Reporter assays use an easily measured gene product as a stand-in for the process of interest.)
`Cc1cc(OCC(=O)N(C)c2c(N)n(Cc3ccccc3)c(=O)[nH]c2=O)c(C(C)C)cc1Cl`: the activation is -0.115%. As to `COc1ccc(C(=O)OCC(=O)Nc2ccc3[nH]c(=O)[nH]c3c2)c(OC)c1OC`, the activation is 29.4%. For the compound `Cc1cccn2c(=O)nc(SCC(=O)NCc3ccccc3Cl)nc12`, the activation is 0.293%. As for `Cc1cn(COC/C=C/c2ccccc2)c(=O)[nH]c1=O`, the figure is -6.12%.

`CCOC(=O)N1CCN(C(=O)CSc2nc(=O)n3cccc(C)c3n2)CC1`: the activation was -0.428%. Take `COc1ccc(Cl)cc1NC(=O)CN(C)C(=O)CCCc1c[nH]c2ccccc12`: the activation was 60.8% (active).

As for `O=C(C(=O)N1CCc2ccccc2C1)N1CCc2ccccc2C1`, the activation was 2.97%. On to `CCCn1c(C)cc(-c2csc(NC(=O)CCc3nc4ccccc4c(=O)[nH]3)n2)c1C`, for which the activation was -8.73%.

For `Fc1ccc(CSc2nnc(-c3cc4c(s3)-c3ccccc3CC4)o2)cc1`, the activation was 21.9%. On to `CC(C)CC(=O)N/C(N)=N/c1nc2ccccc2s1`, for which the activation was 10.3%. Regarding `CCOc1cc(N2CCOCC2)c(OCC)cc1NC(=O)COc1cccc2cccnc12`, the activation was -23%.

As for `Cc1nn(C)cc1C(=O)c1ccccc1`, the activation was 5.22%.

Take `CN(CC(=O)Nc1cccc(F)c1)C(=O)C1CC(=O)N(CCc2ccccc2)C1` (centres undefined): the activation is -1.17%. With `CN(C)CCn1c2c(c(SCC(=O)Nc3ccccc3C(F)(F)F)nc1=O)CCCC2` the figure was -8.06%; with `CCOc1ccc(NC(=S)N2CCCCCC2)cc1`, 65.8% (active); with `CC(C)(C)S(=O)(=O)c1ccccc1-c1noc(-c2ccccc2)c1C(N)=O`, -2.64%. As to `Cc1ccn2c(=O)nc(SCC(=O)NCc3ccc4c(c3)OCO4)nc2c1`, the activation is -9.78%. With `N#C/C(=C(\O)C(F)(F)F)c1nnc2n1CCCCC2`, the activation is 55.4% (active).

As to `COc1cc(NC(=S)NCc2ccco2)c(OC)cc1Cl`, the activation is 62.1% (active). Regarding `CC1(c2ccc(Cl)cc2Cl)NC(=O)N(CC(=O)Nc2cccnc2Cl)C1=O` (centres undefined), the activation was -7.46%.

Regarding `COc1ccc(S(=O)(=O)N2CCC(C(=O)N3CCc4ccccc4C3)CC2)cc1OC`, the activation is -2.14%. With `Cc1ccc(C)c(OCCC(=O)Nc2cccc(S(=O)(=O)N3CCCC3)c2)c1` the figure was -4.4%; with `CC(=O)Nc1ccc(C(=O)NNC(=O)CCCCC(=O)NNC(=O)c2ccc(NC(C)=O)cc2)cc1`, 0.0985%. Turning to `N#Cc1ccc(-c2ccc(F)cc2)nc1Sc1ccccc1`, the activation is -14.9%. Regarding `COc1ccc(NC(=O)c2cc(-c3ccc(C)cc3)on2)cc1`, the activation was -4.41%. On to `O=C(CSC1=NS(=O)(=O)c2cc(F)ccc2N1)Nc1ccccc1F`, for which the activation was 30%. Take `COc1ccc(CCNc2cc(N3CCN(C(=O)c4ccccc4OC)CC3)ccc2[N+](=O)[O-])cc1OC`: the activation is 22.3%. As for `O=C(NCc1ccccn1)Nc1ccc(Cl)cc1`, the activation was -2.45%.

For the compound `CCc1ccccc1N1C(=O)C2C3CC(=O)C(c4ccccc43)C2C1=O` (centres undefined), the activation is -0.868%. With `CCCn1c(C)cc(/C=C(\C#N)C(=O)OCC(=O)N(C)c2c(N)n(Cc3ccccc3)c(=O)[nH]c2=O)c1C` the figure was -4.32%; with `CCC(=O)NC(=Nc1nc2ccccc2s1)NC(=O)CC`, 60.3% (active); with `CCCCn1c(N)c(N(CCC(C)C)C(=O)c2ccc(COc3ccccc3)o2)c(=O)[nH]c1=O`, 7.06%. `COC(=O)C(C)Oc1ccc2c(c1)O/C(=C\c1cccc(Br)c1)C2=O` (centres undefined): the activation is -3.63%.

In the case of `O=C(c1ccncc1)N1CCN(c2ccc3ccccc3n2)CC1`, the activation is -4.23%.

`COc1ccccc1C(=O)NC(CCSC)C(=O)NNC(=O)c1ccccc1C` (centres undefined): the activation is -15.3%. For the compound `Cc1ccc(SCCC(=O)OCC(=O)Nc2ncc(Cl)cc2Cl)cc1`, the activation was 1.1%.

For the compound `COC(=O)c1ccc(NS(=O)(=O)c2cc3c4c(c2)C(C)C(=O)N4CCC3)cc1` (centres undefined), the activation was 21.6%. Consider `CCOC(=O)c1cc(NC(=O)c2cccnc2)ccn1`, for which the activation is -78.8%.

As for `O=C1CCCC2=C1C(c1ccccc1)n1c(s/c(=C/c3cccc(F)c3)c1=O)=N2` (centres undefined), the activation was -4.55%. `CCOc1ccc(/C=C/C(=O)N(CC)CC(=O)NCc2cccs2)cc1OC`: the activation was -14%.

As for `Cc1ccc2nc(N3CCN(C(=O)c4ccco4)CC3)sc2c1`, the activation is 12.9%.

For `COc1ccc(N2CCN(C(=O)CCNC(=O)c3ccc(Br)cc3)CC2)cc1`, the activation is 6.12%.

In the case of `CC(=O)c1nn(-c2ccc(C)cc2)cc1C(=O)c1cccc(Br)c1`, the activation was -31.9%. With `COc1ccc(C(CNC(=O)c2cccc(NS(=O)(=O)c3ccc(C)c(F)c3)c2)N2CCCC2)cc1` (centres undefined) the figure was -2.57%; with `Cn1c(=O)c([N+](=O)[O-])c(Oc2ccccc2)c2ccccc21`, 6.27%; with `Cc1ccc2nc(SCC(=O)N3CCN(c4ccccc4)CC3)nc(=O)n2c1`, -13.7%. For the compound `CSc1nc(-c2ccccc2)nc(C(Cl)Cl)n1`, the activation was 84.8% (active). For the compound `Cc1ccc(C(=O)CN2C(=O)NC3(CCc4ccccc43)C2=O)c(C)c1` (centres undefined), the activation is 0.629%.

With `COc1cc(/C=C(\C#N)c2nc3ccccc3[nH]2)ccc1O`, the activation is 20.9%. Take `O=C(Nc1ccccc1)Nc1ccccc1C(=O)NCc1ccco1`: the activation was 25.4%. For the compound `COc1ccc(C(=O)Nc2sc(C)c(C)c2CN2CCOCC2)cc1`, the activation is 399% (active). With `CCC1CCC/C1=N\NC(=O)c1ccc(Cl)cc1` (centres undefined), the activation was 9.99%. For `CC(=O)c1sc(N/N=C/c2ccc(C(C)C)cc2)nc1C`, the activation is 59.6% (active). For the compound `Cc1ccc(S(=O)(=O)NC(C)C(=O)NCc2ccc(Cl)cc2)cc1` (centres undefined), the activation is 0.844%. Turning to `CCOc1ccc(NC(=S)N2CCC(N(C)CC3CCCO3)CC2)cc1` (centres undefined), the activation is -6.15%. On to `COc1ccc2c(c1)O/C(=C\c1ccccc1O)C2=O`, for which the activation was 61.8% (active). Consider `CCn1c(SCC(=O)Nc2ccc3c(c2)OCCO3)nnc1C(C)C`, for which the activation is -3.33%. With `Cc1cccc(N2CC(C(=O)Nc3ccccc3N3CCCC3)CC2=O)c1C` (centres undefined), the activation is -9.91%.

For the compound `O=C(NCC(c1ccco1)N1CCc2ccccc21)c1cccc(F)c1` (centres undefined), the activation was 33.2%. Regarding `CCN(C(=O)COC(=O)C1CCN(S(=O)(=O)c2ccc(C)c(C)c2)CC1)C1CCS(=O)(=O)C1` (centres undefined), the activation is 1.03%.

As for `CC(Oc1ccc(Cl)cc1)C(=O)OCC(=O)Nc1ncc(Cl)cc1Cl` (centres undefined), the activation was 83.9% (active). Take `CC(=O)N1CCN(C(=O)c2cc(-c3ccc(Cl)s3)nc3ccccc23)CC1`: the activation was 18.1%. Turning to `CCOC(=O)COc1ccc([N+](=O)[O-])cc1`, the activation was 9.19%. `COc1ccc2[nH]cc(/C=C(/C#N)S(=O)(=O)c3ccccc3)c2c1`: the activation is 0.918%. As for `COc1cc(OC)nc(S(C)(=O)=O)n1`, the figure is -10.3%.

For the compound `CC(=O)Nc1ccc(NC(=O)C(C)OC(=O)C2CC(=O)N(CCc3ccccc3)C2)cc1` (centres undefined), the activation is -21.8%.

As for `Cc1noc(C)c1CSCC(=O)Nc1ccc(Br)cc1Cl`, the activation was 1.94%.

For `O=C(Nc1ccccc1)c1nnsc1S(=O)(=O)c1ccc(Cl)cc1`, the activation is 79.4% (active).

Regarding `O=C1N=C(N2CCCC2)S/C1=C\c1cccc(Br)c1`, the activation was 103% (active).

Turning to `CCN(C(=O)COC(=O)/C=C/c1nc2ccccc2s1)C1CCS(=O)(=O)C1` (centres undefined), the activation was 16.8%. In the case of `COc1ccc(C2=NOC(Cn3nc(C(=O)NCc4ccc5c(c4)OCO5)cc3-c3ccccc3)C2)cc1` (centres undefined), the activation is 7.07%. Turning to `CCc1ccc(NC(=O)c2ccc(Cn3cc([N+](=O)[O-])cn3)cc2)cc1`, the activation was -1.45%. As to `Cc1ccc(-c2csc(-c3cc(C)on3)n2)cc1`, the activation is 28.5%. With `Cc1cccc(-c2noc(-c3ccc(F)cc3)n2)c1` the figure was 55% (active); with `COc1ccccc1-n1ccnc(SCC(=O)NC2CCCCC2)c1=O`, -0.123%. Regarding `COc1ccc(NS(=O)(=O)c2ccc(C)c(C(=O)N(C)Cc3ccc(OC)cc3OC)c2)cc1`, the activation is -13.6%. Consider `Cc1nc(-c2ccccc2)sc1C(=O)/C=C/N(C)C`, for which the activation was -1.43%. With `CC1(C)CC(N2CCN(C(c3ccccc3)c3ccccc3)CC2)=CC(=[N+]2CCCCC2)C1` the figure was 59.1% (active). For the compound `COc1cc(/C=N\Nc2nc(-c3cccs3)c(NC(C)=O)s2)ccc1O`, the activation was -1.06%. With `Cc1cc(=O)oc2cc(OC(C)C(=O)NCCc3ccc(S(N)(=O)=O)cc3)ccc12` (centres undefined) the figure was 12.2%; with `Cc1ccc(S(=O)(=O)N(C)c2ccc(OCC(=O)OCc3ccc(C#N)cc3)cc2)cc1`, -4.36%; with `c1ccc(CN=C2Nc3ccccc3CS2)nc1`, 58% (active). As for `O=C(c1cc2ccccc2s1)N1CCN(c2ccccn2)CC1`, the activation is -12%.

`Cc1cccc(NC(=S)Nc2ccc(Br)cc2)c1`: the activation was 46.2%. With `Clc1cccc(-c2nc3nc4ccccc4nc3n2Cc2ccco2)c1`, the activation is 79.2% (active). As for `CCOC(=O)C1=C(C)N=C2c3ccccc3C(=O)C2C1c1ccc(Br)cc1` (centres undefined), the activation is -1.71%. As for `O=C(NNc1ncnc2c1cnn2-c1ccccc1)c1ccco1`, the figure is 13.2%; as for `CCc1cc(C(N)=O)c(NC(=O)c2ccc(OC)cc2)s1`, 15.1%; as for `CC(=O)c1c(C)oc2ccc(NS(=O)(=O)c3ccccc3)cc12`, 18.1%. With `CCn1c2ccccc2c2cc(NC(=O)COC(=O)c3ccccc3Br)ccc21`, the activation was 15.8%. Consider `CCCCn1c(N)c(N(CC(C)C)C(=O)c2cccc(S(=O)(=O)N3CCN(C(C)=O)CC3)c2)c(=O)[nH]c1=O`, for which the activation was -4.85%. Take `CS(=O)(=O)N(Cc1ccc(Cl)cc1)c1ccc(C(=O)NCCSCc2ccco2)cc1`: the activation is 71.5% (active). `CCCn1c(SCC(=O)c2ccc3c(c2)OCCO3)nnc1C(C)C`: the activation is 62.4% (active). Take `COc1ccc(/C=C(\C#N)C(=O)OCC(=O)N(C)C2CCS(=O)(=O)C2)cc1` (centres undefined): the activation was -4.8%.

The record behind these values is PubChem BioAssay AID504408 (Broad Institute, 2011).
